Screening results (PubChem BioAssay)
Only some compounds are listed: those with a hit (about 2.4% of all), similar ones and a draw of the others.
D2 PAM-1 = D2 dopamine receptor (human) potentiation; P14416; HEK293 T-REx D2, calcium flux, EC20 dopamine potentiation; potentiation, % at 10 µM; 340,000 compounds, 0.34% hits; AID 485347;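 active = potentiation over 3 SD above the plate norm, cut at about 30% in these data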; note: 0% is about no effect
Target sequence (P14416 whole entry, looked up): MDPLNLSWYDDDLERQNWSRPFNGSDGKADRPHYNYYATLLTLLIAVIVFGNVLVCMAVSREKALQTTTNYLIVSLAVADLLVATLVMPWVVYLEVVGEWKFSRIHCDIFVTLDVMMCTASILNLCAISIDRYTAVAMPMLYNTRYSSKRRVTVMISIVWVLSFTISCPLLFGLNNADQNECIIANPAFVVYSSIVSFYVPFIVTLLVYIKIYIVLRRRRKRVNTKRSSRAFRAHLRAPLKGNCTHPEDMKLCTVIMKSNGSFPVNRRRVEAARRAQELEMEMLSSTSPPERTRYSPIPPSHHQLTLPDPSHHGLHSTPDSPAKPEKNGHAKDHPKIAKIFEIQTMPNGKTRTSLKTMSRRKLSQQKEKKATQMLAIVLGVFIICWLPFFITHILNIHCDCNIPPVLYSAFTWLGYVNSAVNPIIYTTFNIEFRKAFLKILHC
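Tetracycline-induced HEK293 T-REx cells force-coupled to calcium signalling expressed D2; compounds were pin-added after a 10 s baseline, read kinetically 180 s, then an EC20 dopamine challenge followed with a further 180 s calcium read.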
D2 ag-1 = activates the human D2 dopamine receptor | HEK293 T-REx D2 cells, calcium flux agonist mode | activation, % at 2 µM | AID 485358 | 340,000 compounds, 0.53% hits | P14416;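 active = activation over 3 SD above normal in the single-dose calcium agonist read, cut at about 30% in these data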; note: 0% is about no effect
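Agonism is scored from calcium flux in a force-coupled, inducible HEK293 cell line expressing D2, read kinetically for 180 s after compound addition against dopamine controls.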
D2 ag-2 = activates the human D2 dopamine receptor | P14416 | DiscoveRx PathHunter D2 beta-arrestin, luminescence, 90 min; 100% = 57 uM dopamine signal | activation, % (concentration not given with the values) | 360,000 compounds, 0.084% hits | AID 624465; in the data active = activation above about 40%
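Agonist mode: compounds alone added to overnight-plated D2 PathHunter cells for 90 min at 37 C, with 57 uM final dopamine (EC100) defining full response. Beta-arrestin recruitment detected by chemiluminescent reagent, read after 1 h at ambient temperature.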
D2 antagonist = antagonists of human D2 dopamine receptor. inhibition, % at 10 µM. HEK293 TREx D2 cells, calcium flux, dopamine EC80. AID 485344. 340,000 compounds, 2% hits. P14416; in the data active = inhibition above about 30%; inactive = below that, where a call was filed; note: 0% is about no effect
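Cells plated overnight at 30 C with tetracycline; no-wash calcium dye, 30–90 min RT; 10 s baseline; compound pinned; 180 s read; EC80 dopamine added; another 180 s read.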
D2 PAM-2 = potentiates the human D2 dopamine receptor allosterically | DiscoveRx D2 beta-arrestin cells, luminescence, 90 min; 100% = 57 uM dopamine signal | potentiation, % (test concentration not listed) | 360,000 compounds, 0.23% hits; in the data active = potentiation above about 50%
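PathHunter D2 cells, attached overnight at 37 deg C, received compound in DMSO plus dopamine at EC20 (50 nM final) for 90 min at 37 deg C. Beta-arrestin recruitment was read as luminescence after 1 h with detection reagent at ambient temperature.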
The depositor's hits bear a star; ? = inconclusive; / = no result shown.

SMILES | D2 PAM-1 | D2 ag-1 | D2 ag-2 | D2 antagonist | D2 PAM-2
CN(C)c1nc(SCC(=O)Nc2ccccc2)nc(N2CCOCC2)n1 | 1.8 | 1.2 | -18.2 | 31.3* | 1.7
Cc1noc(C)c1COc1ccc(C(=O)OC(C)C(=O)Nc2ccc(N3CCOCC3)cc2)cc1 (stereo not drawn) | 0.5 | -1.9 | -1.2 | 44.7* | 0.8
COc1ccc(-c2noc(Cn3c(=O)c4ccccc4n(CC(=O)Nc4cccc(OC)c4)c3=O)n2)cc1 | 0.9 | 1.1 | / | / | /
COc1ccc(C(=O)NCc2cnn(C)c2)cc1OC1CCN(C(C)C)CC1 | -2.1 | 1.1 | 2.6 | -0.4 | -1.9
CCOC(=O)N1CCc2c(sc3c2C(=O)NC(c2cc(OC)c(OC)c(OC)c2)N3)C1 (stereo not drawn) | 12.8 | / | / | / | /
CSc1cccc(NC(=S)NCCCN2CCN(c3ccc(F)cc3)CC2)c1 | -21.3 | 1.3 | -1.6 | 43.0* | -13.3
O=C(CSc1c2c(nc3ccc(Cl)cc13)CCCC2)N1CCCCC1 | -4.8 | -0.1 | / | / | /
OCCC1CN(Cc2cccc3nonc23)CCN1C1CCCCC1 (stereo not drawn) | -13.1 | -0.8 | -6.3 | 37.7* | -16.0
Oc1cccc(Nc2nc(N3CCOCC3)nc(N3CCOCC3)n2)c1 | -4.3 | 1.1 | 3.4 | 36.0* | 5.2
CN1/C(=C/C=N/NC(=O)c2ccc([N+](=O)[O-])cc2)C(C)(C)c2ccccc21 | -17.3 | 0.4 | 0.6 | 36.7* | -6.6
O=C(c1cccc([N+](=O)[O-])c1)N1CCN(CCc2ccncc2)CC1 | 8.4 | 0.6 | / | / | /
Cc1ccc(NC(=O)CN2CCCCCC2)cc1Br | -31.4 | 3.8 | 0.4 | 41.5* | -7.1
CCN(CC)C(=O)C1CCCc2c1[nH]c1ccc(Cl)cc21 (stereo not drawn) | -5.5 | -0.7 | -3.2 | -5.9 | -0.3
CN(C)CCCCOc1ccccc1F | -5.9 | 0.4 | -2.5 | -1.1 | -12.7
CC1C2CC(C/C2=N/NC(=O)c2cccs2)C1(C)C (stereo not drawn) | -8.6 | -0.5 | -0.6 | -0.8 | -2.0
COc1ccccc1N1CCN(CCC(=O)Nc2ccc(F)cc2)CC1 | -23.1 | 5.1 | -4.7 | 66.4* | -27.7
COc1ccc(/C(N)=N/OC(=O)c2ccc(C)c([N+](=O)[O-])c2)cc1 | -1.2 | 0.1 | ? | -0.3 | 132.0*
Cc1[nH]c2ccc(C(=O)NCCCN(C)C3CCCCC3)cc2c1C | -26.6 | -0.3 | -5.2 | 34.0* | -40.1
CCn1c2ccccc2c2cc(CNCc3ccc(OC)cc3OC)ccc21 | -27.6 | 8.0 | 3.2 | 35.0* | -2.7
O=C(Nc1nccs1)c1nc[nH]c1C(=O)N1CCc2ccccc2C1 | 4.0 | -0.4 | -7.3 | 1.7 | -9.8
CC(C)(C)c1ccc(C(=O)Nc2c3c(nn2C(C)(C)C)CS(=O)(=O)C3)cc1 | -9.1 | 1.1 | -3.2 | -3.3 | -4.4
O=C(CSc1nnc(NC(=O)c2c(F)cccc2F)s1)NCC1CCCO1 (stereo not drawn) | -12.7 | 0.9 | 0.9 | 73.8* | 8.8
Cc1ccc(S(=O)(=O)C(CNC(=O)COc2ccc(Cl)cc2)c2ccco2)cc1 (stereo not drawn) | -2.1 | -1.1 | / | / | /
O=C1CC(c2nc3ccccc3[nH]2)CN1c1cccc(C(F)(F)F)c1 (stereo not drawn) | -5.1 | 1.4 | -0.8 | 32.9* | -8.3
COc1ccc(Cl)cc1NC(=O)NCC1CCN(Cc2cc(C)ccc2C)CC1 | -27.6 | 0.7 | -3.0 | 54.6* | -6.5
SMILES | D2 PAM-1 | D2 ag-1 | D2 ag-2 | D2 antagonist | D2 PAM-2
Cc1cccc(NC(=O)/C(C#N)=C/c2ccc(C)o2)c1 | -8.0 | -0.8 | / | / | /
COc1ccc(C(C(=O)NC2CCCC2)N(CCC(C)C)C(=O)CCC(=O)Nc2cc(C)on2)cc1 (stereo not drawn) | 3.3 | -0.8 | 2.2 | 34.8* | 2.1
Oc1ccccc1N1CCN(c2ncnc3scc(-c4ccccc4)c23)CC1 | 33.1* | 9.1 | 5.0 | -1.2 | 9.8
CC(=O)N1c2ccc(S(=O)(=O)N3CCC(C(=O)Nc4cc(C)cc(C)c4)CC3)cc2CC1C (stereo not drawn) | -21.5 | -1.8 | -1.0 | 70.6* | -30.9
O=C1C2CCCCN2C(=O)N1CCCCN1CCN(c2cccc(Cl)c2)CC1 (stereo not drawn) | -17.1 | 3.2 | 3.5 | 91.7* | -11.2
CSc1cccc(NC(=O)C2CCCN(S(=O)(=O)c3ccc4c(c3)CCCN4C(C)=O)C2)c1 (stereo not drawn) | -4.0 | 0.0 | / | / | /
